Measurements as given in the antibiotic and cytotoxicity screens of Wong et al. (2023).
Hit rate of the full screen: of about 39,000 compounds, about 3,300 (8.5%) were called active. What follows is part of a selection rich in actives, with near analogues and random picks from the rest.

tested on: HepG2; assay: cytotoxicity call (relative viability < 0.9); details: 10 µM

Q: Which cytotoxicity call does the source give for `C[C@H](CO)N1C[C@H](C)[C@@H](CN(C)Cc2ccc(C(=O)Nc3ccccc3N)cc2)Oc2ccc(NS(=O)(=O)c3ccc(Cl)cc3)cc2C1=O` here?
A: inactive

Q: `COc1ccc(S(=O)(=O)Nc2ccc3c(c2)CC(=O)N([C@@H](C)CO)C[C@@H](C)[C@@H](CN(C)Cc2ccc(Cl)c(Cl)c2)O3)cc1` was tested. Which cytotoxicity call did it give?
A: active

Q: `COc1ccc(S(=O)(=O)N(C)C[C@H]2Oc3c(NC(=O)Nc4cccc5ccccc45)cccc3C(=O)N([C@H](C)CO)C[C@@H]2C)cc1` was tested. Which cytotoxicity call did it give?
A: active

Q: Which cytotoxicity call does the source give for `C[C@@H]1CN([C@@H](C)CO)C(=O)c2cc(NC(=O)Cc3ccccc3)ccc2O[C@@H](C)CCCCO[C@@H]1CN(C)S(=O)(=O)c1ccc(Cl)cc1` here?
A: inactive

Q: `CCOC(=O)N(C)C[C@H]1OCc2cnnn2CCCC(=O)N([C@@H](C)CO)C[C@H]1C` was tested. Which cytotoxicity call did it give?
A: inactive

Q: How did the cytotoxicity call turn out when `COc1ccc(NC(=O)N(C)C[C@H]2Oc3ccc(NC(=O)CCCCCC(=O)Nc4ccccc4N)cc3CC(=O)N([C@H](C)CO)C[C@H]2C)cc1` was run?
A: inactive

Q: Which cytotoxicity call does the source give for `CC(C)NC(=O)N(C)C[C@@H]1Oc2c(NC(=O)NC3CCCCC3)cccc2C(=O)N([C@H](C)CO)C[C@H]1C` here?
A: inactive

Q: `Cc1ccccc1OC[C@@H](O)CO` was tested. Which cytotoxicity call did it give?
A: inactive

Q: `COc1ccc2c3c([nH]c2c1)[C@@H](CO)N(C[C@]13CN(CC2CCOCC2)C1)C(=O)Nc1c(noc1C)C` was tested. Which cytotoxicity call did it give?
A: inactive

Q: With `C[C@@H]1CN([C@H](C)CO)C(=O)c2cc(NC(=O)Nc3ccccc3)ccc2O[C@@H](C)CCCCO[C@@H]1CN(C)Cc1ccc(C(F)(F)F)cc1` as the molecule, how does the cytotoxicity call read?
A: active

Q: How did the cytotoxicity call turn out when `C[C@H]1CN([C@@H](C)CO)C(=O)c2cc(NC(=O)Nc3ccc(F)cc3)ccc2O[C@@H]1CN(C)Cc1ccc(C(F)(F)F)cc1` was run?
A: inactive

Q: Which cytotoxicity call does the source give for `COc1ccc(S(=O)(=O)Nc2ccc3c(c2)C(=O)N([C@H](C)CO)C[C@@H](C)[C@@H](CN(C)C(=O)C2CCCCC2)OCCCC[C@H](C)O3)cc1` here?
A: inactive

Q: `Cc1noc(C)c1NC(=O)N(C)C[C@H]1Oc2ccc(NC(=O)C3CC3)cc2CC(=O)N([C@@H](C)CO)C[C@@H]1C` was tested. Which cytotoxicity call did it give?
A: inactive

Q: `C[C@@H]1CCCCO[C@@H](CN(C)C(=O)c2ccncc2)[C@H](C)CN([C@H](C)CO)C(=O)c2cc(NS(=O)(=O)c3ccc(Cl)cc3)ccc2O1` was tested. Which cytotoxicity call did it give?
A: inactive

Q: How did the cytotoxicity call turn out when `C[C@@H]1CN([C@H](C)CO)C(=O)Cc2cc(NC(=O)Nc3ccc(F)cc3)ccc2O[C@H]1CN(C)C(=O)Nc1cccc2ccccc12` was run?
A: inactive

Q: With `C[C@H](CO)N1C[C@H](C)[C@@H](CN(C)C(=O)Nc2ccccc2C(F)(F)F)OCc2cn(nn2)CCCC1=O` as the molecule, how does the cytotoxicity call read?
A: inactive

Q: For `C[C@H]1CCCCO[C@@H](CN(C)C(=O)NC2CCCCC2)[C@@H](C)CN([C@@H](C)CO)C(=O)c2cc(NC(=O)Nc3ccccc3)ccc2O1`, which cytotoxicity call is on record?
A: inactive

Q: For `C[C@H](CO)N1C[C@H](C)[C@H](CN(C)Cc2cccc(O)c2)OCc2ccccc2-c2c(n(C)c3ccccc23)C1=O`, which cytotoxicity call is on record?
A: inactive

Q: How did the cytotoxicity call turn out when `C[C@H](CO)N1C[C@H](C)[C@H](CN(C)C(=O)c2ccccn2)Oc2cc(C#Cc3ccc(F)cc3)ccc2S1(=O)=O` was run?
A: inactive

Q: Which cytotoxicity call does the source give for `C[C@H](CO)N1C[C@H](C)[C@@H](CN(C)S(C)(=O)=O)OCCCC[C@H](C)Oc2ccc(NC(=O)Nc3ccc(C(F)(F)F)cc3)cc2C1=O` here?
A: inactive

Q: For `C[C@@H]1CN([C@H](C)CO)C(=O)c2cc(C#Cc3ccccn3)cnc2O[C@H]1CN(C)C(=O)CCN1CCCCC1`, which cytotoxicity call is on record?
A: inactive

Q: `CNc1[nH]cnc(=S)c1N` was tested. Which cytotoxicity call did it give?
A: inactive

Q: With `C[C@H](CO)N1C[C@H](C)[C@H](CN(C)C(=O)C2CCCCC2)OCCCC[C@H](C)Oc2ccc(NC(=O)CCC(F)(F)F)cc2C1=O` as the molecule, how does the cytotoxicity call read?
A: inactive

Q: Which cytotoxicity call does the source give for `CC1(N)CCN(c2cccnc2NC(=O)c2nc(-c3ncccc3C(F)(F)F)cnc2N)CC1` here?
A: inactive

Q: `C[C@H](CO)N1C[C@H](C)[C@@H](CN(C)C(=O)c2cccc(F)c2)Oc2cc(-c3ccncc3)ccc2S1(=O)=O` was tested. Which cytotoxicity call did it give?
A: inactive

Q: `Fc1ccc(-c2nc3c4ccccc4c4ccccc4c3[nH]2)cc1` was tested. Which cytotoxicity call did it give?
A: active

Q: For `O=C(CN1CCOCC1)NCC[C@H]1CC[C@@H](NC(=O)c2ccc3c(c2)OCO3)[C@@H](CO)O1`, which cytotoxicity call is on record?
A: inactive

Q: Which cytotoxicity call does the source give for `C=C1CCC=C(C)CCC2C1CC2(C)C.O` (single isomer, unassigned; (-)) [(-)E-CARYOPHYLLENE hydrate ] here?
A: inactive

Q: How did the cytotoxicity call turn out when `COc1ccccc1C#Cc1cnc2c(c1)C(=O)N([C@@H](C)CO)C[C@@H](C)[C@H](CN(C)C(=O)CC1CC1)O2` was run?
A: inactive

Q: Which cytotoxicity call does the source give for `Cc1noc(C)c1NC(=O)Nc1ccc2c(c1)C(=O)N([C@H](C)CO)C[C@@H](C)[C@@H](CN(C)C(=O)C1CCCCC1)OCCCC[C@H](C)O2` here?
A: inactive

Q: With `C[C@H](CO)N1C[C@H](C)[C@H](CN(C)Cc2ccc(Cl)c(Cl)c2)Oc2ccc(NS(=O)(=O)c3ccc(F)cc3)cc2C1=O` as the molecule, how does the cytotoxicity call read?
A: inactive

Q: How did the cytotoxicity call turn out when `C[C@@H]1CN([C@H](C)CO)C(=O)c2cc(NC(=O)Nc3ccc(F)cc3)ccc2O[C@@H]1CN(C)Cc1ccc(-c2ccccc2)cc1` was run?
A: active

Q: With `C#CCSC1=N[C@@]2(COCc3ccc(OC)cc3)Oc3ccccc3[C@H]([C@H]2CO[Si](C)(C)C(C)(C)C)N1C(=O)c1ccccc1` as the molecule, how does the cytotoxicity call read?
A: inactive

Q: `C[C@@H]1CN([C@H](C)CO)C(=O)c2cccc(NC(=O)c3ccncc3)c2O[C@@H]1CN(C)Cc1ccc2c(c1)OCO2` was tested. Which cytotoxicity call did it give?
A: inactive

Q: How did the cytotoxicity call turn out when `CNC(=O)C[C@@H]1CC[C@H]2[C@@H](COC[C@@H](O)CN2C(=O)c2ccccn2)O1` was run?
A: inactive

Q: Which cytotoxicity call does the source give for `C[C@H]1CN([C@@H](C)CO)C(=O)c2cc(NC(=O)Nc3cccc4ccccc34)ccc2O[C@H]1CN(C)S(=O)(=O)c1ccccc1` here?
A: inactive

Q: How did the cytotoxicity call turn out when `C[C@@H]1CN([C@H](C)CO)C(=O)c2cc(NC(=O)Nc3ccc(C(F)(F)F)cc3)ccc2O[C@H]1CN(C)S(=O)(=O)c1ccc(F)cc1` was run?
A: active

Q: For `COc1ccc(S(=O)(=O)N(C)C[C@@H]2Oc3ccc(NS(=O)(=O)c4c(C)noc4C)cc3C(=O)N([C@@H](C)CO)C[C@@H]2C)cc1`, which cytotoxicity call is on record?
A: inactive

Q: Which cytotoxicity call does the source give for `CC(C)NCC(O)c1cc(O)cc(O)c1` (stereo unspecified) here?
A: active

Q: How did the cytotoxicity call turn out when `COc1ccc(NC(=O)N(C)C[C@H]2OCCCC[C@H](C)Oc3ccc(NS(=O)(=O)c4ccc(OC)cc4)cc3C(=O)N([C@@H](C)CO)C[C@H]2C)cc1` was run?
A: inactive

Q: `O=c1c(O)c(-c2ccccc2)oc2cccc(O)c12` was tested. Which cytotoxicity call did it give?
A: inactive

Q: How did the cytotoxicity call turn out when `CC(C)NC(=O)N(C)C[C@H]1OCc2cn(nn2)CCCC(=O)N([C@@H](C)CO)C[C@H]1C` was run?
A: inactive

Q: How did the cytotoxicity call turn out when `CC1(C)SC2C(NC(=O)C(C(=O)[O-])c3ccccc3)C(=O)N2C1C(=O)[O-].[Na+].[Na+]` (stereo unspecified) was run?
A: inactive

Q: With `C[C@@H]1CN([C@H](C)CO)C(=O)c2cccc(NS(=O)(=O)c3ccc(Cl)cc3)c2O[C@H]1CN(C)C(=O)Nc1ccc(C(F)(F)F)cc1` as the molecule, how does the cytotoxicity call read?
A: inactive

Q: With `C[C@H](CO)N1C[C@H](C)[C@H](CN(C)Cc2ccc(C(F)(F)F)cc2)OCCCC[C@H](C)Oc2ccc(NS(=O)(=O)c3ccc(Cl)cc3)cc2C1=O` as the molecule, how does the cytotoxicity call read?
A: active

Q: For `O=C(C[C@H]1CC[C@H]2[C@@H](COC[C@@H](O)CN2C(=O)Nc2ccc(Cl)cc2)O1)NCCc1ccncc1`, which cytotoxicity call is on record?
A: active

Q: For `C[C@H](CO)N1C[C@H](C)[C@@H](CN(C)S(=O)(=O)c2ccc(F)cc2)Oc2c(NS(=O)(=O)c3ccccc3)cccc2C1=O`, which cytotoxicity call is on record?
A: inactive

Q: For `COc1cccc(NC(=O)N(C)C[C@@H]2Oc3ncc(C#Cc4ccncc4)cc3C(=O)N([C@@H](C)CO)C[C@H]2C)c1`, which cytotoxicity call is on record?
A: inactive

Q: Which cytotoxicity call does the source give for `C[C@H]1CN([C@@H](C)CO)C(=O)c2cccc(NC(=O)Nc3cccc4ccccc34)c2O[C@H]1CN(C)C(=O)NC1CCCCC1` here?
A: inactive

Q: `CN(C)C(CCOc1cccc2ccccc12)c1ccccc1.Cl` (stereo unspecified) was tested. Which cytotoxicity call did it give?
A: active

Q: Which cytotoxicity call does the source give for `COc1ccc(CN(C)C[C@@H]2Oc3ccc(NC(=O)Nc4ccc(C(F)(F)F)cc4)cc3C(=O)N([C@@H](C)CO)C[C@H]2C)cc1` here?
A: active

Q: `CN(C)C(=O)c1cc2c(c(-c3cccc(/C=C/c4ccccc4)c3)n1)[C@H](CCO)N([S@@](=O)C(C)(C)C)C2` was tested. Which cytotoxicity call did it give?
A: inactive

Q: How did the cytotoxicity call turn out when `O=C(C[C@H]1C=C[C@@H](NC(=O)c2cccc(F)c2)[C@@H](CO)O1)NCCN1CCCC1` was run?
A: inactive

Q: How did the cytotoxicity call turn out when `C[C@@H]1CCCCO[C@H](CN(C)Cc2ccc3c(c2)OCO3)[C@H](C)CN([C@H](C)CO)C(=O)c2cc(NS(=O)(=O)c3ccccc3)ccc2O1` was run?
A: inactive

Q: For `CO[C@H]1CN(C)C(=O)c2ccc(NS(C)(=O)=O)cc2OC[C@@H](C)N(C(=O)CN(C)C)C[C@H]1C`, which cytotoxicity call is on record?
A: inactive

Q: Which cytotoxicity call does the source give for `C[C@@H]1CN([C@@H](C)CO)S(=O)(=O)c2ccc(C#CC(C)(C)O)cc2O[C@H]1CN(C)C(=O)CN(C)C` here?
A: inactive

Q: `C[C@@H]1CN([C@H](C)CO)S(=O)(=O)c2ccc(C#CC3CC3)cc2O[C@H]1CN(C)C(=O)Cc1ccncc1` was tested. Which cytotoxicity call did it give?
A: inactive

Q: `Cc1cc(C)c(NC(=O)[C@@H](N)Cc2ccccc2)c(Cl)c1` was tested. Which cytotoxicity call did it give?
A: active

Q: `COc1ccc(CN(C)C[C@H]2OCCCC[C@H](C)Oc3ccc(NC(=O)Nc4ccc(F)cc4)cc3C(=O)N([C@H](C)CO)C[C@@H]2C)cc1` was tested. Which cytotoxicity call did it give?
A: inactive

Q: How did the cytotoxicity call turn out when `COc1ccc(S(=O)(=O)N(C)C[C@H]2OCCCC[C@H](C)Oc3ccc(NC(=O)CCC(F)(F)F)cc3C(=O)N([C@@H](C)CO)C[C@@H]2C)cc1` was run?
A: inactive

Q: How did the cytotoxicity call turn out when `C[C@@H]1CN([C@@H](C)CO)S(=O)(=O)c2ccc(C#CCN(C)C)cc2O[C@H]1CN(C)Cc1ccc2c(c1)OCO2` was run?
A: inactive
